Screening results as filed in PubChem.
AmpC inh no detg = qHTS Inhibitors of AmpC Beta-Lactamase (assay without detergent); AmpC nitrocefin hydrolysis, absorbance 480 nm, 0.0001% Triton; hit rate 0.52% among 330,000; P00811; Potency, µM (series often up to 57.1 µM), most hits filed as inhibitors; further: nearly all actives have a fitted effect of over 20% in size
Target sequence (P00811 whole entry, looked up): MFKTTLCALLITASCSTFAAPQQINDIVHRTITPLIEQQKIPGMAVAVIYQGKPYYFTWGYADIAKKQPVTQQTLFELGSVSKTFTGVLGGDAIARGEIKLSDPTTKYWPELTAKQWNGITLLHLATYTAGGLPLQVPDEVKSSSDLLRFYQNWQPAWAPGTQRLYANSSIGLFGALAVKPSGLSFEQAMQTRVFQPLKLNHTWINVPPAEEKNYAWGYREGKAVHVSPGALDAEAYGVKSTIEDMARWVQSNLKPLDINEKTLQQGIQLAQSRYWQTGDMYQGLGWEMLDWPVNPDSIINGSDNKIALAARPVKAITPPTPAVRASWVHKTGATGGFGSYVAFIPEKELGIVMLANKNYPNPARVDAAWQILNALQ
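20 mM phosphate pH 7.0 + 0.01% (detergent screen) or 0.0001% Triton X-100; 5.3 nM AmpC reagent; cpd preinc 15 min RT; nitrocefin (800 uM stock) to start; A480 q20 s × 4 min; Activity was normalised to no-enzyme and no-compound control wells.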
NS1 inh = qHTS Assay for Inhibitors of Influenza NS1 Protein Function | hit rate 0.4% among 270,000 | Potency, µM (series often up to 46.1 µM); calls by dose curve; further: actives are rising curves; nearly all actives have a fitted effect of over 50% in size
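S. cerevisiae expressing influenza A NS1, grown in glucose, washed, then diluted 1:100 into pH 6.0 -URA galactose medium with 23 nl compound. Growth recovery read as OD600; NS1-free strain serves as control.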
AmpC detergent = qHTS Inhibitors of AmpC Beta-Lactamase (assay with detergent). AmpC hydrolysis of nitrocefin, absorbance 480 nm, 0.01% Triton. Potency, µM (titrated, usually from 114 µM), actives largely listed as inhibitors. AID 485294, 2010. P00811. hit rate 0.041% among 370,000; further: nearly all actives have a fitted effect of over 25% in size
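20 mM phosphate pH 7.0 + 0.01% (detergent screen) or 0.0001% Triton X-100; 5.3 nM AmpC reagent; cpd preinc 15 min RT; nitrocefin (800 uM stock) to start; A480 q20 s × 4 min; Activity was normalised to no-enzyme and no-compound control wells.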
Shiga inhibitor = A qHTS for Small Molecule Inhibitors of Shiga Toxin | inhibition, % at 38.7 µM | Vero cells, Shiga toxin protein synthesis inhibition reporter | AID 2315, 2010 | hit rate 9.2% among 290,000; in the data active means inhibition mostly above about 28%, no sharp cut-off; inactive means mostly below about 43%
Cycloheximide cs = Cycloheximide Counterscreen for Small Molecule Inhibitors of Shiga Toxin; cell reporter, cycloheximide protein synthesis inhibition counterscreen; hit rate 12% among 300,000; max response, %; in the data active means max response mostly above about 13%, no sharp cut-off; inactive means mostly below about 14%; further: read at 38.3 µM for the half of the compounds with a filed dose
A number is an active result; – = inactive; ? = inconclusive; · = no result given; + = active, no number; [ ] = another dose, or the depositor's remark. This is one part of a sample in which hits are shown more often than they occur. Unless noted, the call rests on the fitted dose curve; in most records, active means well fitted curve in the direction sought with a large enough effect; inconclusive means small, poorly fitted or top-dose-only effect, or another doubt; inactive means no such curve, though single readings can be large; an effect the other way counts as inactive or inconclusive.

SMILES	AmpC inh no detg	NS1 inh	AmpC detergent	Shiga inhibitor	Cycloheximide cs
CCSc1oc(-c2cccs2)nc1S(=O)(=O)c1ccc(Br)cc1	·	·	–	·	·
C=CCn1c(NCc2ccc(N(C)C)cc2)nc2ccccc21	–	–	–	+	32.9
Cc1cc(C(=O)CSc2nnc(N)s2)c(C)n1C1CC1	–	·	?	·	·
O=C(COC(=O)[C@@H]1CCCN1C(=O)c1cccs1)Nc1cccc([N+](=O)[O-])c1	–	·	·	·	·
Cc1nc2oc3c(NCc4ccccc4)ncnc3c2c2c1COC(C)(C)C2	–	–	–	–	–
Cc1cc(-n2cnc(-c3cn[nH]c3C)n2)no1	–	–	–	72.5	–
O=S(=O)(c1ccccc1)N1CCN(c2nc3ccccc3s2)CC1	–	?	–	–	–
O=c1cc(-c2ccc(C3CCCCC3)cc2)[nH][nH]1	14.1µM	·	–	–	21.8
O=C(NNC(=O)c1cc2cc3ccccc3nc2s1)c1cccc(C(F)(F)F)c1	–	–	?	–	–
CCC(=O)Nc1cccc(C(=O)/C=C/c2cccs2)c1	–	–	–	85	37
O=C(Cn1cc(C(F)(F)F)cc(Cl)c1=O)NCCc1ccc(Cl)cc1Cl	–	–	–	–	–
CC1(C)OC(=O)C(=NNc2ccc(O)cc2)C(=O)O1	–	–	–	–	12.7
CCOC(=O)N1CCC(NC(=O)c2ccc3c(c2)N(Cc2cc(C)ccc2C)C(=O)c2ccccc2S3(=O)=O)CC1	·	·	–	·	·
CCc1cc(C(=O)N2CCN(c3ccccn3)CC2)sc1C	–	–	–	–	–
CCOC(=O)C1CCCN(C2=NC(=O)/C(=C/c3ccc(O)c(OC)c3)S2)C1 (stereo not drawn)	–	–	–	–	14.4
CCc1ccc(C(C(=O)NC2CCCC2)N(C(=O)/C=C/C(=O)Nc2cc(C)on2)c2ccccc2C)cc1 (stereo not drawn)	–	–	–	–	–
CCCCOc1ccc(Cn2c(=O)sc3ccccc32)cc1	·	·	–	·	·
CCOc1ccc(NC(=O)C(c2ccccn2)N(C(=O)CCl)c2ccc(OCC)cc2)cc1 (stereo not drawn)	–	–	–	+	49
CCn1c(NCc2ccc(OC)cc2)nc2ccccc21	–	–	?	22.7	12.0
CC(C)(C)OC(=O)C[C@@H]1C/C=C\C[C@H](CC(=O)N(CCO)Cc2ccccc2)C(=O)NCCOC1=O	–	·	·	·	·
C=CCN(c1ccc(C(=O)Nc2ccc3c(c2)n(C)c(=O)n3C)cc1)S(C)(=O)=O	–	–	–	·	–
O=C(/C=C/c1cccs1)c1cc(Cl)ccc1O	–	–	–	–	–
Cc1cccc(N2CCN(Cc3nnc(-c4ccccc4C)o3)CC2C)c1 (stereo not drawn)	·	·	–	·	·
O=C(Cn1ccsc1=NC(=O)C(F)(F)F)c1ccccc1	–	–	–	–	30
COc1cc(/C=C2/NC(=O)N(c3cccc(Cl)c3)C2=O)ccc1O	–	–	–	23	–
SMILES	AmpC inh no detg	NS1 inh	AmpC detergent	Shiga inhibitor	Cycloheximide cs
COc1ccc(Cn2ncc3c4sc(C)cc4n(C)c3c2=O)cc1F	·	·	·	–	–
COc1cccc(/C=C/C(=O)c2c(O)cc(C)oc2=O)c1O	–	–	–	–	–
CCc1ccc(/C(C)=N\Nc2ccc([N+](=O)[O-])cc2)cc1	–	–	–	–	19
CC(C)OCCCNC1=C(Cl)C(=O)c2ccccc2C1=O	–	–	–	66	49
CC(C)(C)n1cnc2cc(NC(=O)c3ccco3)ccc21	–	–	–	62	25
OC(CNc1ncnc2sccc12)c1ccccc1 (stereo not drawn)	–	–	–	84.0	25.4
C=CCNC(=S)NNC(=O)c1ccccc1OCC	–	–	–	–	–
CC1(C)Cn2c(nnc2-c2cccc(O)c2)S1	–	–	–	66.4	24.5
CCOc1ccccc1C(=O)NCC(=O)NNC(=O)c1cccc(S(=O)(=O)Nc2ccc(OC)cc2)c1	–	·	?	·	·
COc1cccc(NC(=O)C/C(C)=N/NC(=O)c2ccccc2Cl)c1	–	–	–	55	25
CCOc1ccc(-c2nnc(SCC(=O)NCc3ccccc3Cl)o2)cc1	·	·	–	·	·
Cc1ccsc1/C=C(\CC(=O)O)c1nc2ccccc2o1	–	–	–	50.8	22.0
CCc1ccc(NC(=O)CSc2ncc(S(=O)(=O)c3cc(C)ccc3C)c(=O)[nH]2)cc1	·	·	–	·	·
Cc1ccc(S(=O)(=O)N2CCCC(c3nc4c(nnn4Cc4ccc(OC(F)(F)F)cc4)c(=O)[nH]3)C2)cc1 (stereo not drawn)	·	·	–	·	·
Cc1cc(Cl)nc(SCC(=O)c2ccccc2)n1	–	–	–	80.7	44.5
Cc1ccsc1C(=O)NNC(=O)C1C2C=CC(C2)C1C(=O)O (stereo not drawn)	–	?	–	96	121
C(=N\N1CCN(Cc2cccc3ccccc23)CC1)/c1cccs1	–	–	–	–	–
O=C(c1ccccc1)c1ccc2cc(O)ccc2c1	–	–	–	72	35
Cc1ccsc1/C=N/NC(=O)c1cccs1	–	–	–	77	33
COCCn1cnc2cc(C)c(C)cc21	–	–	?	–	–
CCc1ccc(NC(=O)CSc2nnnn2C)cc1	–	–	–	78	56
Cc1ccc(Nc2c(-c3ccc(C)o3)nc3ncccn23)cc1	–	–	–	54	21
C[C@H](NCCN(C)C)[C@@H]1CCC2C3CCc4cc(O)ccc4[C@H]3CCC21C (stereo partly drawn)	·	–	·	·	·
CNS(=O)(=O)c1ccc(NC(=O)Nc2cccc(F)c2)cc1	–	–	–	85.5	32.0
COc1ccc(NC(=O)c2c(C)oc3ccc(O)c(CN4CCC(C)CC4)c23)cc1Cl	·	·	–	·	·
SMILES	AmpC inh no detg	NS1 inh	AmpC detergent	Shiga inhibitor	Cycloheximide cs
COc1cc(C)c(CN2CCN(C(C)C(=O)NC(C)c3ccccc3)CC2)cc1OC (stereo not drawn)	–	–	?	–	–
CC1CCCN(c2ccc3nncn3n2)C1 (stereo not drawn)	–	–	?	–	–
O=C(NNC(=O)c1cccs1)c1ccccc1	–[11.4 µM]	·	–	53.4	27.6
C=CCOc1c(Br)cc(/C=N/Nc2ccc(C(=O)O)cc2)cc1OCC	–	–	–	+	79
NS(=O)(=O)c1ccc(CCNc2ccnc3cc(Cl)ccc23)cc1	–	–	–	–	32
CN(Cc1ccco1)C(=O)CN1C(=O)NC2(CCCCC2)C1=O	–	·	–	·	·
O=C(Cc1cccs1)Nc1ccc(NC(=O)c2ccco2)cc1	·	–	–	60	24
COc1cc2c(cc1OC)/C(=C/C(=O)c1ccc(OC)c([N+](=O)[O-])c1)NCC2	–	–	–	–	11
